The full ranking holds about 9,900 sequences; the median of “r (bound/input frequency ratio)” is about 0.7, and the highest 2% start at about 6.5. What follows is part of a selection rich in the highest values, with near analogues and random picks from the rest.
B1: ENSMUSG00000022095.20|Fam160b2 (ssRNA)
RNA: GGGAGUUCUACAGUCCGACGAUCGCUUCGAUAUCCGCAUGCUAGGUGGGGGAAGAUUCCUGCCUGUGUACUUCUGCCCACGGGCAGUCUCCUGCCUGGCCAUGCUGCCACUCUGUCCUCCAUGCCGGGGACUUCAGCUGCAGGACACCUCACCUGUUGACCCCACGAGCUGAGGUUUCAAGGAGGUGCUGGCUCCUAAGGCAGUGGUAUUCUUGGAGCCUUUUAGAGGAGCUAGAGGAUGGCCAGUGAGCGCCUAGAUGCUGCCCUGCAUGUGUUGCGUGACUAUCUCUGCUAUAUUGUGACCCUCUUGCGGUCGCACUAGUGUGGAAUUCUCGGGUGUCAAGG
B2: ENSMUSG00000058297.107|Spock2|69:74 (ssRNA)
RNA: GGGAGUUCUACAGUCCGACGAUCGCUUCGAUAUCCGCAUGCUAUGAGGCAGGACCUGUACACACAGCAAGGCUUACUAUCCGUCUCCUGACAUCCGAAGAGCUCGUCGCAGCACACACUAAUGGCCCUUGGGCUGCACGUGGUUAAGCAUAGCUGUCUCUGUGGCCCAACACAAAGAGGUAAACUUACUUAAAACACAGGGGUUUUGUUGCUGUUUGUUUUUUGUUAGUUUGUUUGUUGAUAAUUGGAUUGAGGAGUUAAUCCUCUGUCACAAUGUCAAAAGCAUGGACAUCCCUGAUAGAUUCUCUUGCGGUCGCACUAGUGUGGAAUUCUCGGGUGUCAAGG
B3: ENSMUSG00000061578.1365|Ksr2|224:228 (ssRNA)
RNA: GGGAGUUCUACAGUCCGACGAUCGCUUCGAUAUCCGCAUGCUACAGGACAGCCCAGCUUCCCACUCCAGACAUGUUGUUCUUACAUCUCUGACCCAGUGAUCUUUCUAGGGGUCUGUCACAUGUCCCAACAGGUGGACAGCUCUCCAAGUCACCAACCUGAGGAAAAUAUCCCUCCUUGUAAAAAGGCUUUCUCUUUGUAAAUGAUUCUGUUGCCUUUUUCUAAACACAAAGUAUAUAUACCUAUAAAUGCUAUAUAUAUUAUAUAACACAAUAUACAUAAAGACUACUUCUUGUACAGCCCUCUCUUGCGGUCGCACUAGUGUGGAAUUCUCGGGUGUCAAGG
B4: ENSMUSG00000004113.365|Cacna1b (ssRNA)
RNA: GGGAGUUCUACAGUCCGACGAUCGCUUCGAUAUCCGCAUGCUAUAUACAAAGGCACAAUACCCUGAAACUUUAACAGAGUAUUUUAUUCCAGUAGGGUAAAAUUAAACGGGACUCUUGGACUGCGCAUGUGACUGCACCCACGUUGCAACAGAGAAGGAUGUGCAUUUUGAUACUGAUGUUCUGUCUCUGUUCCAGCCCCAGCCCCCUUUUCUCUUGAGUGUUGAAUGUAUACAUUCUGUGUGGAACUACAGCUGCCUCAGACAAUCCUGGGUUGGGAAUCAUCUUUAUCCCACAUCAACAUACUCUUGCGGUCGCACUAGUGUGGAAUUCUCGGGUGUCAAGG
B5: ENSMUSG00000058297.177|Spock2 (ssRNA)
RNA: GGGAGUUCUACAGUCCGACGAUCGCUUCGAUAUCCGCAUGCUAUGUCAUCAUAUAGCUGAGAUUUGGAGUAGCCUGCUAUGAGGGCUUGCAGUUGCACUCUCUGUUCCCUGGCGAGGGUCCCCCUUGUCCCAAGGAGCAGAGGACCAGCAAGCAGCCCGUGUCUGCUCACCUUCUCCCUGACCCUCUAGGAAAUGGUUCCCUCUUGCCCCGACCAAUAGAAGGGCGUGUCCCCGAGACCCUUGUGAGGAACCACGGGGAGCUGUGACUUCCUGUGCCCAGAAGGUCCUGGAGGAGAGGCCCCACUCUUGCGGUCGCACUAGUGUGGAAUUCUCGGGUGUCAAGG
B6: ENSMUSG00000058297.112|Spock2|39:44 (ssRNA)
RNA: GGGAGUUCUACAGUCCGACGAUCGCUUCGAUAUCCGCAUGCUAUACUAUCCGUCUCCUGACAUCCGAAGAGCUCGUCGCAGCACACACUAAUGGCCCUUGGGCUGCACGUGGUUAAGCAUAGCUGUCUCUGUGGCCCAACACAAAGAGGUAAACUUACUUAAAACACAGGGGUUUUGUUGCUGUUUGUUUUUUGUUAGUUUGUUUGUUGAUAAUUGGAUUGAGGAGUUAAUCCUCUGUCACAAUGUCAAAAGCAUGGACAUCCCUGAUAGAUUAUCUCUCAACCUAGUCCCGAGUAACCAGAGCUCUUGCGGUCGCACUAGUGUGGAAUUCUCGGGUGUCAAGG
B7: ENSMUSG00000022095.12|Fam160b2|69:73 (ssRNA)
RNA: GGGAGUUCUACAGUCCGACGAUCGCUUCGAUAUCCGCAUGCUAAACUUCUCUCCACCUCCAGAAGGGCAAGUCUGAGCCAGGAGCAUGACGGGUGGGGGAAGAUUCCUGCCACACAACUUCUGCCCACGGGCAGUCUCCUGCCUGGCCAUGCUGCCACUCUGUCCUCCAUGCCGGGGACUUCAGCUGCAGGACACCUCACCUGUUGACCCCACGAGCUGAGGUUUCAAGGAGGUGCUGGCUCCUAAGGCAGUGGUAUUCUUGGAGCCUUUUAGAGGAGCUAGAGGAUGGCCAGUGAGCGCCUACUCUUGCGGUCGCACUAGUGUGGAAUUCUCGGGUGUCAAGG
B8: ENSMUSG00000028439.123|Fam219a|54:58 (ssRNA)
RNA: GGGAGUUCUACAGUCCGACGAUCGCUUCGAUAUCCGCAUGCUACUGAGGGUUGGGAAGGUAAGAUGGGCCUUAGAGAGAAGCCAGGUUUGGGGAUGCAUACACCUGUUCUCACCGGUCUCUAACCAGUGCAUCUGUCUCUCUGCCUCAUCCCCACACCGCCCUGCCACCCCCAGUCUUCUGUCUAUUGGUUCCAGGCUGGAAGCAAGAGAUAAGGCUGGCCUCCUGUGCCCCAUUGCCAUUUCACCCUAGCUCAAAGUCCAGGAGCCAGGCUUCCAGAAAGGCUCUUCAAGAGCAAGCUUAAGCUCUUGCGGUCGCACUAGUGUGGAAUUCUCGGGUGUCAAGG
B9: ENSMUSG00000042529.392|Kcnj12 (ssRNA)
RNA: GGGAGUUCUACAGUCCGACGAUCGCUUCGAUAUCCGCAUGCUAGAUCAGUCCGACUUGAGUCCCUGCCCUGCCCUGGUUAUGCAGGCUGUACGACGCAGUGUGCAUCAGUCUGAGGAGUCUGGUGGUAAGUAAGCCUCUGCAGCAGACCCUGUCGGAGGCCAUGGGGGCGUGUGUGUGUGUGUGUGUGUGUGUGUGUGUGUGUGUGUGUGUGUGUGUGUGUGAACAUGUGUGAGGGUGUGGAGGUCCCAGGGUGUGUGUAUGUGAAUGUCAGUGGCUUGGGUGCUGUGUGGAGAGAGAGAGAGCUCUUGCGGUCGCACUAGUGUGGAAUUCUCGGGUGUCAAGG
B10: ENSMUSG00000042529.398|Kcnj12 (ssRNA)
RNA: GGGAGUUCUACAGUCCGACGAUCGCUUCGAUAUCCGCAUGCUAAUGCAGGCUGUACGACGCAGUGUGCAUCAGUCUGAGGAGUCUGGUGGUAAGUAAGCCUCUGCAGCAGACCCUGUCGGAGGCCAUGGGGGCGUGUGUGUGUGUGUGUGUGUGUGUGUGUGUGUGUGUGUGUGUGUGUGUGUGUGAACAUGUGUGAGGGUGUGGAGGUCCCAGGGUGUGUGUAUGUGAAUGUCAGUGGCUUGGGUGCUGUGUGGAGAGAGAGAGAGAGAGAGAGAGAGAGAGAGAGAGAGAGAGAGAGAGAGCUCUUGCGGUCGCACUAGUGUGGAAUUCUCGGGUGUCAAGG
B11: ENSMUSG00000042529.393|Kcnj12 (ssRNA)
RNA: GGGAGUUCUACAGUCCGACGAUCGCUUCGAUAUCCGCAUGCUAUCCGACUUGAGUCCCUGCCCUGCCCUGGUUAUGCAGGCUGUACGACGCAGUGUGCAUCAGUCUGAGGAGUCUGGUGGUAAGUAAGCCUCUGCAGCAGACCCUGUCGGAGGCCAUGGGGGCGUGUGUGUGUGUGUGUGUGUGUGUGUGUGUGUGUGUGUGUGUGUGUGUGUGUGAACAUGUGUGAGGGUGUGGAGGUCCCAGGGUGUGUGUAUGUGAAUGUCAGUGGCUUGGGUGCUGUGUGGAGAGAGAGAGAGAGAGAGCUCUUGCGGUCGCACUAGUGUGGAAUUCUCGGGUGUCAAGG
B12: ENSMUSG00000058297.302|Spock2|29:34 (ssRNA)
RNA: GGGAGUUCUACAGUCCGACGAUCGCUUCGAUAUCCGCAUGCUAAUGCCCAGGAAGAGUGAGGGCAGCCCCCACACACGUGGAAGAGGCUGGGCAGCUAGCUACUGGGGACCUUGUGCUGAGGCUUCCAGGACAAAGCCCCAGUCUGGCUCUCCCCCAGCCUCUCAGGGGCACUGGCUGGUCACAUCCACUGAGUAUUGAUCGGUUGGACUUUAGGGAAGAGCCUCCUCCUUCCCAUUCCUUUCUGCCACCCUGGAAUGGCCACCUUAAUCGUCAUCUCCUCGGGGGGAAUACGGAAAUGUCACCUCUUGCGGUCGCACUAGUGUGGAAUUCUCGGGUGUCAAGG
B13: ENSMUSG00000042529.397|Kcnj12 (ssRNA)
RNA: GGGAGUUCUACAGUCCGACGAUCGCUUCGAUAUCCGCAUGCUACUGGUUAUGCAGGCUGUACGACGCAGUGUGCAUCAGUCUGAGGAGUCUGGUGGUAAGUAAGCCUCUGCAGCAGACCCUGUCGGAGGCCAUGGGGGCGUGUGUGUGUGUGUGUGUGUGUGUGUGUGUGUGUGUGUGUGUGUGUGUGUGUGAACAUGUGUGAGGGUGUGGAGGUCCCAGGGUGUGUGUAUGUGAAUGUCAGUGGCUUGGGUGCUGUGUGGAGAGAGAGAGAGAGAGAGAGAGAGAGAGAGAGAGAGAGAGAGCUCUUGCGGUCGCACUAGUGUGGAAUUCUCGGGUGUCAAGG
B14: ENSMUSG00000042529.387|Kcnj12 (ssRNA)
RNA: GGGAGUUCUACAGUCCGACGAUCGCUUCGAUAUCCGCAUGCUACUGGUCAGGCUGGAUGCUGGCCACAGACAUGAUCAGUCCGACUUGAGUCCCUGCCCUGCCCUGGUUAUGCAGGCUGUACGACGCAGUGUGCAUCAGUCUGAGGAGUCUGGUGGUAAGUAAGCCUCUGCAGCAGACCCUGUCGGAGGCCAUGGGGGCGUGUGUGUGUGUGUGUGUGUGUGUGUGUGUGUGUGUGUGUGUGUGUGUGUGUGAACAUGUGUGAGGGUGUGGAGGUCCCAGGGUGUGUGUAUGUGAAUGUCAGUCUCUUGCGGUCGCACUAGUGUGGAAUUCUCGGGUGUCAAGG
B15: ENSMUSG00000042529.386|Kcnj12 (ssRNA)
RNA: GGGAGUUCUACAGUCCGACGAUCGCUUCGAUAUCCGCAUGCUACCUGAACUGGUCAGGCUGGAUGCUGGCCACAGACAUGAUCAGUCCGACUUGAGUCCCUGCCCUGCCCUGGUUAUGCAGGCUGUACGACGCAGUGUGCAUCAGUCUGAGGAGUCUGGUGGUAAGUAAGCCUCUGCAGCAGACCCUGUCGGAGGCCAUGGGGGCGUGUGUGUGUGUGUGUGUGUGUGUGUGUGUGUGUGUGUGUGUGUGUGUGUGUGAACAUGUGUGAGGGUGUGGAGGUCCCAGGGUGUGUGUAUGUGAAUCUCUUGCGGUCGCACUAGUGUGGAAUUCUCGGGUGUCAAGG
B16: ENSMUSG00000042529.388|Kcnj12 (ssRNA)
RNA: GGGAGUUCUACAGUCCGACGAUCGCUUCGAUAUCCGCAUGCUAAGGCUGGAUGCUGGCCACAGACAUGAUCAGUCCGACUUGAGUCCCUGCCCUGCCCUGGUUAUGCAGGCUGUACGACGCAGUGUGCAUCAGUCUGAGGAGUCUGGUGGUAAGUAAGCCUCUGCAGCAGACCCUGUCGGAGGCCAUGGGGGCGUGUGUGUGUGUGUGUGUGUGUGUGUGUGUGUGUGUGUGUGUGUGUGUGUGUGAACAUGUGUGAGGGUGUGGAGGUCCCAGGGUGUGUGUAUGUGAAUGUCAGUGGCUUGCUCUUGCGGUCGCACUAGUGUGGAAUUCUCGGGUGUCAAGG

Each binder was assayed against TDP-43 (Homo sapiens, UniProt Q13148 1-414) (assay: RNA Bind-n-Seq with designed 260-mer pool; 25 mM Tris-HCl, 150 mM KCl, 3 mM MgCl2, BSA (printed 500 mg/mL), 20 units/mL SUPERase IN; pH not stated; 500 nM RNA pool, 1 h, 4 C; TDP-43 5, 50, 500 nM; high values mean tight binding). Conditions: protein: recombinant; tags: SBP (GST cleaved off with PreScission; pGEX-GST-SBP).
Sequence of TDP-43 (Q13148 whole entry): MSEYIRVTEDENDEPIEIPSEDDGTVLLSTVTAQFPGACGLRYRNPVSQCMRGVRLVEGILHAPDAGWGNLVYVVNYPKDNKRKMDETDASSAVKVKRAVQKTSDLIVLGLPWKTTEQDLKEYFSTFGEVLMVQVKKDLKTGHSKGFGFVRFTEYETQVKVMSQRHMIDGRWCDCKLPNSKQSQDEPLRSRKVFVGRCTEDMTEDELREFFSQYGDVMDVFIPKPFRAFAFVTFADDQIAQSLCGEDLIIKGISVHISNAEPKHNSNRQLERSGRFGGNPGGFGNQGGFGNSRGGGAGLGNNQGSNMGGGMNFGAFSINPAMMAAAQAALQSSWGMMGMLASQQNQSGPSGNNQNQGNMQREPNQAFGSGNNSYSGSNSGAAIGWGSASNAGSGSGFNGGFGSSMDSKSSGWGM
Outline: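 Recombinant SBP-tagged TDP-43 at 5, 50 or 500 nM was captured on streptavidin beads, then incubated 1 h at 4 °C with 500 nM of an in vitro-transcribed 260-nt 3′ UTR oligo pool in 25 mM Tris-HCl, 150 mM KCl, 3 mM MgCl2, BSA and SUPERase IN. Bound RNA was washed, eluted with biotin, reverse transcribed, PCR-amplified and sequenced. Binding is R, each oligo's mapped-read-normalized abundance in the bound sample divided by its abundance in input. Duplicates used two independent protein batches.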
For B1, the binding signal was 0.487 R (bound/input frequency ratio). For B2, the binding signal was 1.04 R (bound/input frequency ratio). In the case of B3, the binding signal is reported as 0.125 R (bound/input frequency ratio). For B4, the binding signal was 0.216 R (bound/input frequency ratio). B5 was tested, and the binding signal was 0.086 R (bound/input frequency ratio). In the case of B6, the binding signal is reported as 1.33 R (bound/input frequency ratio). B7 was tested, and the binding signal was 0.253 R (bound/input frequency ratio). B8 was tested, and the binding signal was 0.5 R (bound/input frequency ratio). With B9 the binding signal was 7.12 R (bound/input frequency ratio). With B10 the binding signal was 5.26 R (bound/input frequency ratio). In the case of B11, the binding signal is reported as 5.42 R (bound/input frequency ratio). In the case of B12, the binding signal is reported as 0.746 R (bound/input frequency ratio). For B13, the binding signal was 5.15 R (bound/input frequency ratio). B14 was tested, and the binding signal was 12.1 R (bound/input frequency ratio). For B15, the binding signal was 6.36 R (bound/input frequency ratio). With B16 the binding signal was 9.68 R (bound/input frequency ratio).

From publication PMC12864922, “TDP-43 directly inhibits mRNA accumulation in neurites through modulation of mRNA stability”
